# Source: PubChem
# Only some compounds are listed: those with a hit (about 7.5% of all), similar ones and a draw of the others.
# NPC1 prom act: qHTS Assay for NPC1 Promoter Activators; Huh7 NPC1 promoter luciferase reporter, 24 h; Potency, µM (titrated, usually from 9.22 µM), for the others: at the top dose activation, usual class: activators; 2.4% of 320,000 active; AID 485313, 2010; further: % of control where 0% means no effect; nearly all actives have a fitted effect of over 60% in size
#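 Luminescence from an NPC1 promoter-driven luciferase reporter in stably transfected Huh7 cells was measured after 24 h compound treatment at 37 °C, followed by 10 min ambient incubation with luciferase detection reagent.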
# FLuc counter: qHTS profiling assay for firefly luciferase inhibitor/activator using purifed enzyme and Km concentrations of substrates (counterscreen for miR-21 project); Luciferin 4-monooxygenase (Photinus pyralis), P08659; purified FLuc, Km substrates, luminescence inhibition; Potency, µM (top dose mostly 57.5 µM), inactives show at the top dose activity change, negative = inhibition, hits mostly inhibitors; 6.9% of 360,000 active; AID 588342, 2011;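 further: plate controls were vehicle for no effect and reference inhibitor for full effect; nearly all actives have a fitted effect of over 55% in size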
# Target sequence (P08659 whole entry, looked up): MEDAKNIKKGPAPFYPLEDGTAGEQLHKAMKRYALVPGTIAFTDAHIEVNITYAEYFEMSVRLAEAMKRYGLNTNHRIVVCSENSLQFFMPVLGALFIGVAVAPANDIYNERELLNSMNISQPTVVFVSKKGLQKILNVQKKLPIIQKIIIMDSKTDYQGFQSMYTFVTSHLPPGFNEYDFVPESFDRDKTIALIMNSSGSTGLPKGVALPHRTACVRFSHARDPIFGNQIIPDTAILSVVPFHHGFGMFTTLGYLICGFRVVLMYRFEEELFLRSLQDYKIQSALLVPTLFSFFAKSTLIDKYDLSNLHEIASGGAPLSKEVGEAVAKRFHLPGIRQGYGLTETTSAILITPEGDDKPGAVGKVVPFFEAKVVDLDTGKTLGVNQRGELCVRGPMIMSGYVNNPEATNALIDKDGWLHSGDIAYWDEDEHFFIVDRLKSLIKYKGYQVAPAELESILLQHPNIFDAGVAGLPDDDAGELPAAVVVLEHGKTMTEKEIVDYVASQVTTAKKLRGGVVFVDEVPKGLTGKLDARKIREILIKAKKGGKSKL
#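 Purified P. pyralis luciferase (10nM final) with 10uM D-luciferin and 10uM ATP (Km levels) in 50mM Tris acetate pH 7.5, 10mM Mg acetate, 0.01% Tween-20, 0.05% BSA; qHTS 6-point titration, ~60 µM downward; luminescence read.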
# Rab9 prom act: qHTS Assay for Rab9 Promoter Activators; Potency, µM (series often up to 9.22 µM), for inactives: at the top dose activation, negative = inhibition, most hits filed as activators; Huh7 Rab9 promoter-luciferase reporter, luminescence, 24 h; 2.8% of 320,000 active; further: % of control where 0% means no effect; nearly all actives have a fitted effect of over 60% in size
#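 Huh7 cells stably carrying Rab9 promoter–luciferase reporter, plated 1500 cells/well, compound added after 2 h and incubated 24 h at 37 °C; luciferase luminescence then read after 10 min with detection reagent.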
# KinaseGlo FLuc: Counterscreen for Luciferase (Kinase-Glo TM) Inhibition; Potency, µM (highest dose often 38.3 µM), for inactives: at the top dose activity change, negative = inhibition, most hits filed as inhibitors; 0.28% of 200,000 active; Luciferin 4-monooxygenase (Photuris pensylvanica), Q27757; Kinase-Glo luciferase, ATP luminescence, 8 min; AID 1379, 2008; further: on the % scale 0 is the no-effect control and ±100 the full control effect; nearly all actives have a fitted effect of over 60% in size
#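 Compound is pinned into ATP-containing buffer (10 uM ATP, imidazole pH 7.2, 7 mM MgCl2). Kinase-Glo luciferase reagent is then added. Light output is recorded following an 8-min room-temperature incubation.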
# SMN2 splice up: qHTS Assay for Enhancers of SMN2 Splice Variant Expression; HEK293 SMN2-luciferase splicing reporter, luminescence, 30-36 h; Potency, µM (highest dose often 46.1 µM), without a hit: at the top dose activity change, positive = activation, most hits filed as activators; 2.8% of 210,000 active; AID 1458, 2008; further: % of control where 0% means no effect; nearly all actives have a fitted effect of over 55% in size
#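 HEK293 cells carry an SMN2 minigene-luciferase reporter in which exon 7 inclusion puts luciferase in frame. Cells were seeded at 2000 cells/well, attached for 10-12 hours, then exposed to compounds for 30-36 hours at 37C before ONE-Glo luminescence.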
# ELG1 genotox: qHTS screen for small molecules that induce genotoxicity in human embryonic kidney (HEK293T) cells expressing luciferase-tagged ELG1; Potency, µM (series often up to 46 µM), without a hit: at the top dose activity change, positive = activation, most hits filed as activators; HEK293T ELG1-luciferase reporter, luminescence, 16 h; 1.3% of 330,000 active; further: % of control where 0% means no effect; nearly all actives have a fitted effect of over 60% in size
#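 DMSO vehicle served as control against compound-treated ELG1-luciferase HEK293T cells; exposure lasted 16 hr at 37 °C and 5% CO2, followed by ONE-Glo luminescence detection after 30 min.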
# * = called active by the depositor; ? = inconclusive; / = no result given; [ ] = another dose, or the depositor's remark. The call rests on the fitted dose curve; in most records, active means well fitted curve in the direction sought with a large enough effect; inconclusive means small, poorly fitted or top-dose-only effect, or another doubt; inactive means no such curve, though single readings can be large; an effect the other way counts as inactive or inconclusive. Potency means the concentration at half of the fitted maximal effect.
SMILES,NPC1 prom act,FLuc counter,Rab9 prom act,KinaseGlo FLuc,SMN2 splice up,ELG1 genotox
Cc1ccc(C(=O)c2coc3c2C(=O)C(=O)c2ccccc2-3)cc1,15%,?,20%,-5%,-14%,14µM*
Cc1ccc(CNC(=O)C2(S(=O)(=O)c3ccc(C)cc3)CC2)cc1,-3%,5%,5%,/,/,-7%
COc1ccc(Cn2c(/C=C/c3ccccc3)nc3ccccc32)cc1,2.5µM*,0.85µM*,1.3µM*,?,?,?
O=C(Nc1nc2cc3c(cc2s1)OCCO3)c1ccncc1,2.2µM*,1.7µM*,1.6µM*,-13%,?,?
COc1cc(/C=N/Nc2nc3ccccc3[nH]2)cc(Br)c1OCC(=O)N(C)C,-7%,24µM*,-4%,-1%,-23%,-10%
O=[N+]([O-])c1ccc(Nc2ccc(F)cc2)cc1,-1%,-3%,2%,/,/,-2%
COc1ccc(C(=O)Nc2nnc(SCC(=O)NCc3ccco3)s2)c(OC)c1,0.28µM*,0.67µM*,0.32µM*,/,/,0.52µM*
COc1cc(CNc2ccc(N3CCCC3)cc2)ccc1OCc1ccccc1,16%,6µM*,19%,-2%,59%,?
CCN(CC)CCCNC(=O)c1cc(-c2ccc(OC)c(OC)c2)on1,/,2%,/,/,-9%,/
COc1ccc(NC(=O)c2c(NCc3cccc(OC)c3)sc3c2CCCC3)cc1,/,-20%,/,/,/,/
CSc1ccc(/C=N/N2CCN(c3ccccc3)CC2)cc1,?,5%,?,-11%,?,6%
COC(=O)c1ccc(-c2cc3onc(-c4ccccc4)c3c(=O)n2C)cc1,?,4.3µM*,28%,/,/,?
Cc1ccc(C)n1-c1cccc(C(=O)O)c1,-3%,1%,-4%,-4%,19%,-3%
C=CCN1C(=O)/C(=C/C=C2/N(CC)c3ccc(S(=O)(=O)N(C)C)cc3N2CC)SC1=S,-10%,?,-15%,-25%,-30%,-6%
COc1cc(C#N)ccc1OCC(=O)N1CCc2ccccc2C1,-5%,3%,-1%,/,/,5%
COc1ccccc1Oc1ccc(S(=O)(=O)N2CCCCC2)cc1NC(=O)CCNC(C)=O,-3%,-3%,6%,/,/,5%
CC(/C=N/Nc1nc(C)cc(C)n1)=C\c1ccc(C(C)C)cc1,-4%,19µM*,8%,-4%,-6%,2%
O=C(N=C1SC2CS(=O)(=O)CC2N1c1ccccc1)c1cccc([N+](=O)[O-])c1 (stereo unspecified),0%,5%,-1%,/,/,-4%
O=C(COc1cccc(F)c1)Nc1nc(-c2ccncc2)cs1,2%,-10%,-6%,/,/,-3%
N/C(=N\OC(=O)c1cccc([N+](=O)[O-])c1)c1cccnc1,-2%,?,4%,0%,-3%,9%
COc1ccc(OCc2ccc(/C=N\NC(=O)c3sccc3C)o2)cc1,?,27µM*,?,/,/,13%
CCN(C(=O)CSc1nccc(=O)[nH]1)c1cccc2ccccc12,/,/,/,/,/,4%
O=C(c1ccc2c(c1)OCO2)N1CCN(c2ccccc2)CC1,2%,-3%,2%,-1%,-1%,-2%
COCCN(C(=O)COC(=O)CCC(=O)c1ccc(Cl)cc1)c1c(N)n(Cc2ccccc2)c(=O)[nH]c1=O,0%,2%,0%,/,/,0%
COc1ccccc1Nc1cc(C(=O)NCc2cccnc2)c2ccccc2n1,-2%,8.5µM*,4%,/,/,0%
SMILES,NPC1 prom act,FLuc counter,Rab9 prom act,KinaseGlo FLuc,SMN2 splice up,ELG1 genotox
CCOC(=O)C1CCN(C(=O)c2cc3c(ccc4ccccc43)o2)CC1,2.5µM*,12µM*,0.45µM*,/,/,9.2µM*
COc1cccc(NC(=O)c2ccc3c(c2)N(C)CCS3)c1,1.3µM*,2.7µM*,3.5µM*,/,/,?
COc1cc(CNc2ccc(N3CCCC3)cc2)ccc1OCc1ccccc1F,13%,?,19%,-21%,18µM*,13%
Cc1cc2nc(-c3ccc(OCc4ccccc4)cc3)cc(C(F)(F)F)n2n1,/,-1%,/,/,-2%,/
c1coc(CNc2nc3ccccc3s2)c1,1.6µM*,7.6µM*,?,/,/,?
CCOc1cc(C(c2c(C)[nH]n(-c3ccccc3)c2=O)c2c(C)[nH]n(-c3ccccc3)c2=O)ccc1O,/,12µM*,/,/,-10%,/
Cc1csc2nc(CNC(=O)c3ccco3)cn12,?,17µM*,?,0%,20µM*,18µM*
COc1cc(C2Nc3ccccc3C(=O)N2c2ccc3c(c2)OCCO3)ccc1OCC(C)C (stereo unspecified),1µM*,15µM*,0.56µM*,0%,3.2µM*,1.8µM*
Cc1cc(S(=O)(=O)NCc2ccccc2)ccc1OCC(=O)NCc1ccncc1,2.8µM*,15µM*,3.2µM*,/,/,?
O=C(c1ccccc1)N1CCN(c2ncnc3c2cnn3-c2ccccc2)CC1,23%,-21%,?,-7%,-19%,-2%
COc1ccc(-c2nnc(SCc3nc4ccccc4s3)n2C(C)C)cc1,25%,?,?,2%,29%,?
O=C(CC1N=C2c3ccccc3N=C(SCC(=O)Nc3cccc(Cl)c3)N2C1=O)NCc1cccs1 (stereo unspecified),/,4%,/,/,/,/
CCc1ccc(NC(=O)CSc2ncc(S(=O)(=O)c3cc(C)ccc3C)c(=O)[nH]2)cc1,/,9.5µM*,/,/,-3%,/
CC(NC(=O)CCc1ccccc1)c1cc2c(cc1Cl)OCCO2 (stereo unspecified),-5%,0%,-6%,-5%,-7%,4%
C/C=C\C(=O)Nc1cccc(C2=NOC3(C2)C[C@H](C(N)=O)N(C(=O)/C=C/CC)C3)c1 (stereo partly specified),-4%,0%,-2%,/,/,4%
COc1ccc(CN2CCc3nc(SCC(=O)Nc4cc(C)cc(C)c4)[nH]c(=O)c3C2)cc1,/,-1%,/,/,/,/
O=C(NC(=S)Nc1ccc(Br)cn1)c1cccs1,?,3.8µM*,?,0%,13µM*,?
COc1ccc(C2=NN(S(C)(=O)=O)C(c3cccs3)C2)cc1 (stereo unspecified),3.5µM*,11µM*,0.89µM*,-27%,/,?
O=C(c1cccc(C(F)(F)F)c1)N1CCC2(CC1)NCCc1[nH]cnc12,-6%,-1%,-2%,/,/,-1%
CCOC(=O)c1ccc(-c2ccc(/C=C(\C#N)C(=O)Nc3ccc(C)cc3OC)o2)cc1,/,-1%,/,/,2%,/
O=C(CSc1nc2ccccc2s1)N/N=C/c1ccccc1C(=O)O,8%,?,11%,/,/,?
CCOC(=O)c1[nH]c(C)c(C(=O)Nc2ccccc2C)c1C,-27%,-6%,-32%,3%,28%,?
O=C(Nc1ccc(N2CCOCC2)cc1)c1c(F)cccc1Cl,-2%,-2%,2%,-2%,0%,19%
CC(C)(O)c1[nH]c2ccc(C#N)cc2c1C(C)(C)O,2%,-2%,0%,/,/,-2%
COc1ccc(N/C=C2\CCOC2=O)cc1,5%,2%,10%,0%,-6%,12%
